DAX1 inh-1 – NR0B1 (DAX1) inhibition; hit rate 0.99% among 340,000; P51843; inhibition, % at 6.75 µM; HEK293 Gal4-DAX1 luciferase reporter, luminescence;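 active = inhibition above the mean over all tested compounds plus 3 SD, cut at about 4.2% in these data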;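 note: 0% = DAX1-transfected cells with DMSO and 100% = empty-vector control cells with DMSO; inhibition shows as a rise in luminescence from relieved DAX1 repression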
Target sequence (P51843 207-470 limits assumed): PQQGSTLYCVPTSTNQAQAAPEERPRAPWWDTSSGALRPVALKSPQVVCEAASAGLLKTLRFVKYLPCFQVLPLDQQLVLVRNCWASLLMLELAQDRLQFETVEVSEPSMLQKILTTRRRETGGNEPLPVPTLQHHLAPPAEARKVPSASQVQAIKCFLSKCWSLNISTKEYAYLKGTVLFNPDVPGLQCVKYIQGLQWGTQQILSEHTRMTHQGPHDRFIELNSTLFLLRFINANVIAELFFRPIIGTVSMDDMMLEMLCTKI
hgDAF-12 ag – hgDAF-12 agonism, primary luciferase screen; HEK293 GAL4-hgDAF12 UAS-luciferase reporter, agonist luminescence; normalized to butyrate control; activation, % at 6.8 µM; hit rate 1.8% among 370,000; AID 687014;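 active = activation above a cutoff set at the mean of all screened compounds plus 3 SD, cut at about 10% in these data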;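 note: 0% = DMSO wells and 100% = sodium butyrate wells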
DAX1 inh-2 – inhibitors of DAX1 repression of SF-1 activated StAR promoter; HEK293T StAR-luciferase reporter, SF-1/DAX-1 repression relief; inhibition, % at 6.8 µM; hit rate 1.1% among 370,000;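 active = inhibition above the mean over all tested compounds plus 3 SD, cut at about 3.6% in these data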;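 note: 0% = DAX-1 cells with DMSO and 100% = cells lacking DAX-1 with DMSO; higher inhibition means more luminescence from relief of DAX-1 repression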
ssDAF-12 act – activators of S. stercoralis DAF-12 nuclear receptor; HEK293 ssDAF-12/GRIP1 lit1-tk-luc reporter, luminescence; % of 3 µM dafachronic acid response; activation, % at 6.8 µM; hit rate 1% among 370,000; AID 652126;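 active = activation above the mean over all tested compounds plus 3 SD, cut at about 0.9% in these data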;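 note: 0% = DMSO-only wells and 100% = 3 µM delta7-dafachronic acid wells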
hcDAF12 agonist – activators of H. contortus DAF-12 nuclear receptor | HEK293 hcDAF-12 lit1-tk-luc reporter, luminescence; 0% DMSO, 100% Δ7-dafachronic acid | activation, % at 6.8 µM | hit rate 1.4% among 370,000;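 active = activation above the mean of all tested compounds plus 3 SD, cut at about 5.5% in these data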;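 note: 100% = response to 3 µM Δ7-dafachronic acid high control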
The depositor's hits bear a star; x = not tested or not shown. Rows were chosen to be rich in hits. Some 4.1% of all compounds tested hit in one or more screens of this group.

SMILES | DAX1 inh-1 | hgDAF-12 ag | DAX1 inh-2 | ssDAF-12 act | hcDAF12 agonist
CCOC(=O)C1(Cc2ccccc2)CCCN(C(=O)COc2ccccc2OC)C1 (stereo unspecified) | 4.3* | 8 | 3 | 0 | 1
Cc1ccc(N(C)C(=O)CCNC(=O)Cn2cnc3ccccc3c2=O)cc1C | -1 | -1 | 0 | -1 | -1
COC(=O)c1cc(-c2ccc(Cl)s2)c(=O)n2c1CCC2 | x | 2 | 1 | -1 | 6.5*
COC(=O)[C@H](CC(C)C)N(CCCc1cn(Cc2ccccc2)nn1)S(=O)(=O)c1ccc(F)cc1Br | x | -2 | -3 | -1 | -4
O=[N+]([O-])/C=C/c1cc2ccccc2[nH]1 | 0 | 6 | 0 | 0 | 5.8*
Fc1ccc(-c2nc3c4ccccc4ccn3c2CC2CCCCC2)cc1 | x | 4 | 2 | 1.6* | 6.4*
CN(C)c1nc(NCc2ccccc2)nc(SCC(N)=O)n1 | 1 | 1 | -1 | -1 | -1
CC(C)c1ccc(N(C(=O)c2csnn2)C(C(=O)NC(C)(C)C)c2ccncc2)cc1 (stereo unspecified) | 2 | 17* | 1 | 0 | 6.3*
O=C(Nc1ccccc1Cl)C1CC(=O)N(c2ccccc2)C1 (stereo unspecified) | x | 3 | 0 | 1.3* | -1
O=C(Nc1ccccc1NC(=O)c1csnn1)c1csnn1 | 1 | 1 | 0 | -1 | 1
O=C(OCc1cn(Cc2ccc(Cl)cc2)nn1)N1CCCC1 | x | -2 | -1 | -1 | 0
O=c1c(-c2ccco2)nc2ccccc2n1C(CCc1ccccc1)c1nc2ccccc2[nH]1 (stereo unspecified) | x | 6 | 0 | -1 | -1
COc1ccc(OC)c(NC(=O)c2cc3c(=O)n4ccccc4nc3n2C)c1 | 0 | 4 | 1 | -1 | -1
Cc1ccccc1-c1nnc(SCC(=O)Nc2cccnc2Cl)o1 | -2 | 7 | 8.3* | 0 | 5
CC(C)=CCN1C(=O)[C@]2(OCCC=C[C@H]2C)c2c(Br)cccc21 | x | -2 | -1 | -1 | -1
CCOc1cc(S(=O)(=O)n2cnc(C)c2)ccc1Cl | 4.5* | -2 | -1 | -1 | 0
COc1ccc(N2C(=O)[C@@H]3[C@H](C2=O)[C@H]2c4ccccc4C=CN2[C@@H]3C(=O)Nc2ccccc2)cc1 | 2 | 2 | 0 | 1 | 6.1*
Cc1cc2[nH]c(=O)c(=O)[nH]c2cc1S(=O)(=O)Nc1ccccc1F | 4.6* | -1 | -1 | -1 | -1
CCOC(=O)c1csc(-c2ccc(OC)c(OC)c2)n1 | 0 | 0 | 0 | -1 | 0
Cc1nnc(NCc2ccco2)s1 | 0 | 0 | 0 | -1 | -1
COC(=O)[C@@H](N[C@H](/C=C/c1ccccc1)[C@@H](O)Cc1ccccc1)C(C)C | x | 0 | 0 | -1 | -1
CN(C)S(=O)(=O)c1cccc(C(=O)N2CCN(C(=O)C3CCCO3)CC2)c1 (stereo unspecified) | 2 | -1 | 3.8* | -1 | 0
O=C(c1ccc(Cl)cc1)c1cnc(Nc2ccccc2Cl)s1 | 2 | 13* | 1 | 0 | 2
Cc1cc(NS(=O)(=O)c2ccc(N3C(=O)C4C5C=CC(C5)C4C3=O)cc2)nc(C)n1 (stereo unspecified) | 1 | -1 | 0 | -1 | 0
Cn1cc(NC(=O)OCc2ccc(Cl)cc2)c(C(F)(F)F)n1 | 1 | 2 | 3.7* | 0 | 1
SMILES | DAX1 inh-1 | hgDAF-12 ag | DAX1 inh-2 | ssDAF-12 act | hcDAF12 agonist
Cc1nnc(SCC(=O)Nc2cc(-c3cc(C)c(C)cc3C)nn2-c2ccccc2)s1 | -2 | 1 | 0 | -1 | -1
Cc1cccc(C(=O)O/N=C(\N)c2ccc(Cl)cc2)c1 | 1 | 5 | 0 | 1.0* | 5.6*
CC(=O)N1CCc2c1cccc2S(=O)(=O)NC(CC(C)C)C(=O)Nc1ccc(Cl)c(Cl)c1 (stereo unspecified) | x | -1 | 0 | -2 | 0
O=C(CCNC(=O)c1ccc([N+](=O)[O-])cc1)Nc1cc(C(F)(F)F)ccc1N1CCOCC1 | 2 | 1 | 0 | -1 | 0
COC(=O)c1ccc(NC(=O)c2ccc3nccnc3c2)cc1 | -1 | 3 | 0 | -1 | -3
CCCN(CCC)CC(O)Cn1cc(/C=C/C(=O)c2ccccc2)c2ccccc21 (stereo unspecified) | 2 | 1 | 0 | -1 | 2
CCCC(=O)Nc1ccc(S(=O)(=O)N2CCc3ccccc32)cc1 | 4.8* | 1 | 0 | 0 | -2
CC(OC(=O)CNC(=O)C1CCCCC1)C(=O)NCc1ccccc1 (stereo unspecified) | 1 | -1 | 0 | 1.6* | 0
CC1=C(C(=O)OCC2CCCO2)C(c2coc3ccc(C)cc3c2=O)C2=C(CCCC2=O)N1 (stereo unspecified) | -2 | -1 | 0 | 1.7* | 4
Cc1ccc(C)c(NC(=S)c2nc3ccccc3s2)c1 | -2 | 2 | 0 | 1.0* | 5.8*
COc1ccc(C(=O)N/C(=C\c2ccco2)C(=O)OCc2ccco2)cc1 | 5.5* | 1 | 0 | 0 | -1
COc1ccc(C/C(N)=N/O)cc1 | 0 | 1 | 0 | -1 | 0
COc1ccc(Cn2c(NC(=O)c3ccccc3)nc(Cc3ccccc3)c2Cc2ccccc2)cc1 | x | 0 | -1 | -1 | 1
CCOC(=O)c1c(C)oc2ccc(O)c(CN3CCCCC3)c12 | 2 | 0 | 0 | -2 | 0
O=C(COc1ccccc1F)NNC(=O)c1ccc2c(=O)n3c(nc2c1)CCC3 | 4 | 0 | -1 | 0 | -1
O=C(NCc1cccnc1)c1cc(-c2ccccc2)on1 | 2 | 12* | 1 | -1 | 1
CCCC(=O)Nc1cc(Cl)ccc1C | 6.5* | 0 | 0 | -2 | 1
CC1(C)SC(=S)N(/N=C/c2cccnc2)C1N(O)C(=O)Nc1ccccc1 (stereo unspecified) | 6.2* | -1 | 0 | 0 | 0
COc1ccc(Cc2c(C(C)(C)C)nc3cc(C)c(Br)c(C)n23)c(C)c1 | x | 4 | 0 | 1.8* | 0
CC(NC(=O)CN1C(=O)NC2(CCCCC2)C1=O)c1ccc(S(N)(=O)=O)cc1 (stereo unspecified) | -1 | 0 | 3.9* | -1 | 1
Cc1ccc(CSc2ccc(-c3cccs3)nn2)cc1 | 3 | 5 | 1 | -1 | 0
Cn1c2ccccc2c(=O)c2ccc(NCCc3cccs3)cc21 | 1 | 6 | 4.1* | 0 | 4
COc1cccc(/C=N/NC(=O)CCn2c3ccccc3c3ccccc32)c1 | 2 | 5 | 0 | 1.4* | 1
COc1ccc(NC(=O)c2ccc3nc[nH]c3c2)c(OC)c1 | 1 | -1 | 0 | -1 | 1
O=C(CN1CCOCC1)Nc1ccc([N+](=O)[O-])cc1Br | 2 | 0 | -1 | 1.3* | 1
COCCNC(=O)Cn1c(=O)n(CCCCCC(=O)Nc2ccccc2)c(=O)c2sccc21 | 0 | -1 | 0 | -1 | 0
On1c(-c2ccccc2)nc2ccc(Cl)cc21 | 1 | 12* | 3 | -1 | 3
FC(F)(F)c1ccccc1Cc1c(-c2cccc(Br)c2)nc2c3ccccc3ccn12 | x | 9 | 1 | 1.4* | 5.8*
CC(C)Cn1c(SCC(=O)c2ccc(Cl)s2)nnc1-c1ccco1 | 0 | 1 | -1 | -1 | -2

Compound activity deposited in PubChem by The Scripps Research Institute Molecular Screening Center.
